Reference: article PMC7862700, “An all-to-all approach to the identification of sequence-specific readers for epigenetic DNA modifications on cytosine”

Assays:
Assay in all cases: DAPPL (digital affinity profiling via proximity ligation, sequencing); 10 mM Tris-HCl pH 7.5, 50 mM NaCl, 1 mM DTT, 4% glycerol, room temperature, 30 min; GST-TFs on glutathione beads, 16-mer random dsDNA library, 0.1% formaldehyde crosslink after washing; high values mean tight binding
Conditions in all cases: protein: recombinant; tags: N-terminal GST; dsDNA, one strand shown
ERG = target: T1, ERG (Homo sapiens, UniProt P11308 1-479)
T1 sequence: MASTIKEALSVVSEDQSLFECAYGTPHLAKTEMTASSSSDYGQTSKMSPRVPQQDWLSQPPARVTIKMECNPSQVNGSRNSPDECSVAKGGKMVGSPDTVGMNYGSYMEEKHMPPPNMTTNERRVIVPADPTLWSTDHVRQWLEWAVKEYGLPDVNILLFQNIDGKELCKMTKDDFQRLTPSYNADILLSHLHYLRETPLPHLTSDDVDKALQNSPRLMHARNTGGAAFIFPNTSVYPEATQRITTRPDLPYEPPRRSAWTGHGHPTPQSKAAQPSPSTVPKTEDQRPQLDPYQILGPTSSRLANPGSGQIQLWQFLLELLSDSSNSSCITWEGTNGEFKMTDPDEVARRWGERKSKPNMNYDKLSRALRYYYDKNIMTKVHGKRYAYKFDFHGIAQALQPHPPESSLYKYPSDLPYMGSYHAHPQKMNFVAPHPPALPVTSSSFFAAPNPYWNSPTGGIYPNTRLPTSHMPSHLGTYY
Method in brief: (§1)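 Human transcription factors fused to GST were expressed in yeast, captured on glutathione beads, given DNA barcodes and pooled with a GST-only negative control. Pools were incubated with 200 nmole of a 16-mer random double-stranded DNA library in Tris/NaCl/DTT/glycerol buffer at room temperature for 30 min. They were then washed, crosslinked with 0.1% formaldehyde, proximity-ligated (BsaI/T4 ligase, 1 h, 37 °C), PCR-amplified and sequenced on an Illumina NextSeq500. Binding signal is each 6-mer's read frequency for a factor divided by its frequency for the GST control.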

EHF = target: T2, EHF (Homo sapiens, UniProt Q9NZC4 1-300)
T2 sequence: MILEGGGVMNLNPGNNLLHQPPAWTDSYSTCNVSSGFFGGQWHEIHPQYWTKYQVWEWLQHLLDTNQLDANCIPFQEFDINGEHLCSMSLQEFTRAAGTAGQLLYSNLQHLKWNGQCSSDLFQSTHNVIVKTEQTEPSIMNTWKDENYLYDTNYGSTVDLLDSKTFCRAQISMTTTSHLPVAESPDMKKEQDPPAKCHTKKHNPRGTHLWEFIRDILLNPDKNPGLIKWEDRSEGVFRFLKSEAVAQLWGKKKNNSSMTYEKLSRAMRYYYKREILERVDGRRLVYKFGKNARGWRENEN
Method in brief: as §1

SPIB = SPIB (Homo sapiens, UniProt Q01892 1-262)
Sequence of SPIB (Q01892 whole entry): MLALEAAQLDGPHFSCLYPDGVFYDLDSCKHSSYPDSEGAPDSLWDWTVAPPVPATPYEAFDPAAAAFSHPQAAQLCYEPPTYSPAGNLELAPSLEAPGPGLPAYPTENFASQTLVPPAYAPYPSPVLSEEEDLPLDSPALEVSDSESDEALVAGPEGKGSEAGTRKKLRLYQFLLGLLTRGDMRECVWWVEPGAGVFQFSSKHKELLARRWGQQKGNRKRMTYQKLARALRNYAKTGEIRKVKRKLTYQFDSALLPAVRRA
Method in brief: as §1

ETV5 = ETV5 (Homo sapiens, UniProt P41161 1-510)
Sequence of ETV5 (P41161 whole entry): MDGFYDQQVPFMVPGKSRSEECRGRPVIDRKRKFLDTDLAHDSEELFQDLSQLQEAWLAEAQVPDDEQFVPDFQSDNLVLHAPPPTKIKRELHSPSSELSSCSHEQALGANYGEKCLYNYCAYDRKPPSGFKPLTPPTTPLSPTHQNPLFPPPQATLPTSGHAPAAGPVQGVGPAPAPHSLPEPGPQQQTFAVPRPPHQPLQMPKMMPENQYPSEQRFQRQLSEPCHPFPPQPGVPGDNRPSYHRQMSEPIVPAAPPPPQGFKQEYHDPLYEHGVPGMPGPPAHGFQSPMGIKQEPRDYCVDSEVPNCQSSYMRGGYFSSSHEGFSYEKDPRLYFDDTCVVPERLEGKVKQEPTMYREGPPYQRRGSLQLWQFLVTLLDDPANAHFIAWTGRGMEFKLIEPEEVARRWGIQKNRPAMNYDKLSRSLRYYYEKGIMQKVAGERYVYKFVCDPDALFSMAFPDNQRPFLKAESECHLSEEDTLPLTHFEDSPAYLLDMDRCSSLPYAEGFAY
Method in brief: as §1

ETV1 = ETV1 (Homo sapiens, UniProt P50549 1-477)
Sequence of ETV1 (P50549 whole entry): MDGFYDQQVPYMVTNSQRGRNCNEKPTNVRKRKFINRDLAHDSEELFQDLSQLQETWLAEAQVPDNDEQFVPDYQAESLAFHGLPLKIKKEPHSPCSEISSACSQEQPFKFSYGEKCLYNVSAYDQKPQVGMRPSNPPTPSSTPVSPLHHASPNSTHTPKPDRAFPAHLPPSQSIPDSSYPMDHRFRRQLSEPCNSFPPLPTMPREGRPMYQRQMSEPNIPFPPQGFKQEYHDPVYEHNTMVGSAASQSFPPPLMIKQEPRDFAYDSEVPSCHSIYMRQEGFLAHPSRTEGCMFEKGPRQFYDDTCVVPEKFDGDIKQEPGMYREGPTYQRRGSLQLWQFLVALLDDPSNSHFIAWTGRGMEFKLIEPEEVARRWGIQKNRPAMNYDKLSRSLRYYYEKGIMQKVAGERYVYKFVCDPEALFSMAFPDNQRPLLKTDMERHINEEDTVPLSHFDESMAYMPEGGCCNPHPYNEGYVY
Method in brief: as §1

ETV3L = target: T3, ETV3L (Homo sapiens, UniProt Q6ZN32 1-361)
T3 sequence: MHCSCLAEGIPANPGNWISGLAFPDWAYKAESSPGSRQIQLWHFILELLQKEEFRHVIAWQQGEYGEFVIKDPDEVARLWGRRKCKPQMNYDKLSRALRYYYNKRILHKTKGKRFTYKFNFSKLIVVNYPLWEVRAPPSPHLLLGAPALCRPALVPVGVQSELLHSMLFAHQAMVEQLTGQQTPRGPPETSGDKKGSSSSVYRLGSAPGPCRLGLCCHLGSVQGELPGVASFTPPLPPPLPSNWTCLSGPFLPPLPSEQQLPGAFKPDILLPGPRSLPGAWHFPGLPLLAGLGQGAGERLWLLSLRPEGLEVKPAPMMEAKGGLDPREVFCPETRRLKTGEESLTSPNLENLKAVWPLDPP
Method in brief: as §1

ETS2 = target: T4, ETS2 (Homo sapiens, UniProt P15036 1-469)
T4 sequence: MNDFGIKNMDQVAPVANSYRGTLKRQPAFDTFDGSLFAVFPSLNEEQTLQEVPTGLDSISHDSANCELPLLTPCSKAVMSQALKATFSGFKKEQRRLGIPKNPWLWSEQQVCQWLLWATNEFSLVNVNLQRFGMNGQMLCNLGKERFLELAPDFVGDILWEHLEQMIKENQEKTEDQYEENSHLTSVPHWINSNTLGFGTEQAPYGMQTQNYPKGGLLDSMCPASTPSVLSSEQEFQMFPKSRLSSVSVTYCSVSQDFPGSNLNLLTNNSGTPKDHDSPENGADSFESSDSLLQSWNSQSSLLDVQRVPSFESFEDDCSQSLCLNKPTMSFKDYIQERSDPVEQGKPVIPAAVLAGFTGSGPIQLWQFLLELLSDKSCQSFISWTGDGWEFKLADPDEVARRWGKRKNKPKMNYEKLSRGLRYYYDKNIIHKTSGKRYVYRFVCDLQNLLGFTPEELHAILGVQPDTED
Method in brief: as §1

SPDEF = target: T5, SPDEF (Homo sapiens, UniProt O95238 1-335)
T5 sequence: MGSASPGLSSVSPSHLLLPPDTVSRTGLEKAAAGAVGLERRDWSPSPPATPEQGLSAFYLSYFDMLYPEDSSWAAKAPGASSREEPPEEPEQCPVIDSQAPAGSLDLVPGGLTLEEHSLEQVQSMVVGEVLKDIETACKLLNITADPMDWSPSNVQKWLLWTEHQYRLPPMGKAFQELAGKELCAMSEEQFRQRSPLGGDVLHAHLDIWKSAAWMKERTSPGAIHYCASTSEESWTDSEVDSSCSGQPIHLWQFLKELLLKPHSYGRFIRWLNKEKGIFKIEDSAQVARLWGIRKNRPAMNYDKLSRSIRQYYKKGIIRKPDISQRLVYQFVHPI
Method in brief: as §1

ETV7 = target: T6, ETV7 (Homo sapiens, UniProt Q9Y603 1-341)
T6 sequence: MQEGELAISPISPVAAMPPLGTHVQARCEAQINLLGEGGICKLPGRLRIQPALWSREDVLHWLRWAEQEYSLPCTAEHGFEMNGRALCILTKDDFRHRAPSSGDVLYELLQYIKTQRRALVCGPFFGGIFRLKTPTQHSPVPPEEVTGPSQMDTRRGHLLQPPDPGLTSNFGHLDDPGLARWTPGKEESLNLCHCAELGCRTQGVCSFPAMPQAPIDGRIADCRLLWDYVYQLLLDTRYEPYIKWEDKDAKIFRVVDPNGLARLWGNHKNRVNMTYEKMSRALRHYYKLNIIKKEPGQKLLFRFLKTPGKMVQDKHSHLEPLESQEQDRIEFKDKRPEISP
Method in brief: as §1

ETV3 = target: T7, ETV3 (Homo sapiens, UniProt P41162-2 1-143)
T7 sequence: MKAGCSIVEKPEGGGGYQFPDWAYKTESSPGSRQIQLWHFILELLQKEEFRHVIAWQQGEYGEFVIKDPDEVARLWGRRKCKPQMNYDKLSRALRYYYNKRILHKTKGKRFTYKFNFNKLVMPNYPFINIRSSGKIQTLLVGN
Method in brief: as §1

ETV6 = ETV6 (Homo sapiens, UniProt P41212 1-452)
Sequence of ETV6 (P41212 whole entry): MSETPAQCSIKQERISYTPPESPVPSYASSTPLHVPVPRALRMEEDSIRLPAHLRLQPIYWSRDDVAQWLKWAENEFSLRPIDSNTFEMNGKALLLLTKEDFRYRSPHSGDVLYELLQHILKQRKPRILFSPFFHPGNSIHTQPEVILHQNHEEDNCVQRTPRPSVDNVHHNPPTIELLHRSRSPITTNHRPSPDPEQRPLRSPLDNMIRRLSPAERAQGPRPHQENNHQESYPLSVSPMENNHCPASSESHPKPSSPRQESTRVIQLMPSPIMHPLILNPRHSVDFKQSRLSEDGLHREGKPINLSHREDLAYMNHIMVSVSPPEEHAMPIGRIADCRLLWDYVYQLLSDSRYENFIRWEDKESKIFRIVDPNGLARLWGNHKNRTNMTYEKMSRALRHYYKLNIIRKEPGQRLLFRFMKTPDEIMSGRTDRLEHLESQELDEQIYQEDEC
Method in brief: as §1

ELK1 = target: T8, ELK1 (Homo sapiens, UniProt P19419 1-428)
T8 sequence: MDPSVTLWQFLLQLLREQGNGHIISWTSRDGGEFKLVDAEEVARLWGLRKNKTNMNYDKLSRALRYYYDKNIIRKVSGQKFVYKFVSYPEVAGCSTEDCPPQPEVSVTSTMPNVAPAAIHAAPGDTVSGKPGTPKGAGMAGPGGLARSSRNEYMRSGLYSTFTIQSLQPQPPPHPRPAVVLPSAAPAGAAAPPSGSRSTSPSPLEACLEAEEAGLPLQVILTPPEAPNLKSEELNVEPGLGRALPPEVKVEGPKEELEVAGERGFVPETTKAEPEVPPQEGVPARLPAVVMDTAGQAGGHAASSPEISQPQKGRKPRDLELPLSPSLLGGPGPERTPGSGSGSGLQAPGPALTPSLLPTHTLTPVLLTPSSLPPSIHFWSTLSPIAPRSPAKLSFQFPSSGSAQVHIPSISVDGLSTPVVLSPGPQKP
Method in brief: as §1

GABPA = target: T9, GABPA (Homo sapiens, UniProt Q06546 1-454)
T9 sequence: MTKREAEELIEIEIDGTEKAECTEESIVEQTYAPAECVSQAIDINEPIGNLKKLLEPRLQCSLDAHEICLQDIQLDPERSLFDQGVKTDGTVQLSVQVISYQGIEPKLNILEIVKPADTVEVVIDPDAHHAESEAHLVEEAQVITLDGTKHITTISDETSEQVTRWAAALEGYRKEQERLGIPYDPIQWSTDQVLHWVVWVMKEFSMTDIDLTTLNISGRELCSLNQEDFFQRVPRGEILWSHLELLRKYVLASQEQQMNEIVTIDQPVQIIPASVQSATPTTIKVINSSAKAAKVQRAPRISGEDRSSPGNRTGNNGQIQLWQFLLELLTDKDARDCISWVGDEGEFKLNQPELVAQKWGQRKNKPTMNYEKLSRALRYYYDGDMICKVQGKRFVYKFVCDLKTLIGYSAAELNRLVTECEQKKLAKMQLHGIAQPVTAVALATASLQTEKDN
Method in brief: as §1

FEV = target: T10, FEV (Homo sapiens, UniProt Q99581 1-238)
T10 sequence: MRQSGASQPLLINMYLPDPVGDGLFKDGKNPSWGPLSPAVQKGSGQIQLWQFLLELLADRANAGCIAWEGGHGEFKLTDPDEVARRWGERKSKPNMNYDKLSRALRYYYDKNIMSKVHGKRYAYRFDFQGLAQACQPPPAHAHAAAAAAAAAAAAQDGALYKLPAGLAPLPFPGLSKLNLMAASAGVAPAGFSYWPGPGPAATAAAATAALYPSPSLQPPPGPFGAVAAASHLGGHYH
Method in brief: as §1

Row | Sequence | binding signal (ERG) | binding signal (EHF) | binding signal (SPIB) | binding signal (ETV5) | binding signal (ETV1) | binding signal (ETV3L) | binding signal (ETS2) | binding signal (SPDEF) | binding signal (ETV7) | binding signal (ETV3) | binding signal (ETV6) | binding signal (ELK1) | binding signal (GABPA) | binding signal (FEV)
1 | AGGATG | 1.1 fold enrichment (6-mer frequency, TF over GST control) | 1.09 fold enrichment (6-mer frequency, TF over GST control) | 1.1 fold enrichment (6-mer frequency, TF over GST control) | 1.09 fold enrichment (6-mer frequency, TF over GST control) | 1.05 fold enrichment (6-mer frequency, TF over GST control) | 1.06 fold enrichment (6-mer frequency, TF over GST control) | 1.07 fold enrichment (6-mer frequency, TF over GST control) | 1.51 fold enrichment (6-mer frequency, TF over GST control) | 1.04 fold enrichment (6-mer frequency, TF over GST control) | 1.13 fold enrichment (6-mer frequency, TF over GST control) | 1.08 fold enrichment (6-mer frequency, TF over GST control) | – | – | –
2 | TGGCGA | 1.02 fold enrichment (6-mer frequency, TF over GST control) | 1.01 fold enrichment (6-mer frequency, TF over GST control) | – | 1.01 fold enrichment (6-mer frequency, TF over GST control) | – | – | 1.06 fold enrichment (6-mer frequency, TF over GST control) | – | 1.07 fold enrichment (6-mer frequency, TF over GST control) | – | 1.03 fold enrichment (6-mer frequency, TF over GST control) | 1.02 fold enrichment (6-mer frequency, TF over GST control) | 1.01 fold enrichment (6-mer frequency, TF over GST control) | 1.02 fold enrichment (6-mer frequency, TF over GST control)
